# TRHR enhancer: allosterically enhances the human TRH receptor; AID 493056; enhancement, % at 2 µM; TRHR cells, fluo-8 calcium fluorescence, EC20 TRH enhancement; actives 0.66% (n = 360,000); in the data active = enhancement above about 30%
#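 TRHR-expressing cells loaded with fluo-8 calcium dye were read kinetically (ex 480/em 530) during compound addition, then stimulated with an EC20 of TRH (10 nM final). Enhancement of the Gq-mediated intracellular calcium response was scored.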
# TRHR ag: TRH receptor (human) agonism | P34981 | TRHR cells, calcium flux fluo-8, FDSS agonist mode | activation, % at 2 µM | actives 0.18% (n = 360,000)
#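 Read-out: compound-evoked intracellular calcium rise in TRHR cells, fluo-8 dye, kinetic FDSS fluorescence at 1 s/cycle following a 10-cycle baseline. Cells cultured overnight before dye loading (30 min–1.5 h, RT).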
# D1 agonist: human D1 receptor agonism | activation, % at 2 µM | HEK293 T-REx D1 cells, calcium flux, agonist mode | actives 1% (n = 360,000) | P21728
# Target sequence (P21728 whole entry, looked up): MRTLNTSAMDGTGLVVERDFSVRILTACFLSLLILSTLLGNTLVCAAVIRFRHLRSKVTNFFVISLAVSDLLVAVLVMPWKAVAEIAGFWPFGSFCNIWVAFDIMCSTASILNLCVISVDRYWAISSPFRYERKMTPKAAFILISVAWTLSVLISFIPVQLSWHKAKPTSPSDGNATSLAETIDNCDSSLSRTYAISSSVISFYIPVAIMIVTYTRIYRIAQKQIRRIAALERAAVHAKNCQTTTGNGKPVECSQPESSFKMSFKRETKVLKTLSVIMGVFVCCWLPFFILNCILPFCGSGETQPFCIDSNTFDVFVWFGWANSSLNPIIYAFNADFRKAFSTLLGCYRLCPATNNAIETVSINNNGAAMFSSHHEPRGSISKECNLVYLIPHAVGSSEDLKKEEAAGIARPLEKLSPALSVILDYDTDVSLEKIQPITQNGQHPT
#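 Inducible HEK293 T-REx D1 cells, force-coupled to calcium signalling, were plated at 4000 cells/well with tetracycline and held overnight at 30 C. After no-wash calcium dye loading, compound-evoked calcium rise over 180 s flagged agonists.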
# D1 antag: antagonists of human D1 dopamine receptor. AID 504652. P21728. activity change, negative = inhibition, % at 10 µM. HEK293 TREx D1 cells, calcium flux, dopamine EC80; stronger effect = lower value. actives 3.2% (n = 360,000); in the data active = activity change below about -30%
#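 Tetracycline-induced HEK293 Trex D1 cells, force-coupled to calcium, dye-loaded; compounds added and read 180 s, then EC80 dopamine added and calcium flux tracked kinetically another 180 s.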
# Glioma ERSR ind: inducers of ER stress response in human glioma cells | U87-MG GRP78 promoter luciferase reporter, 16 h | Potency, µM, usual class: activators | actives 0.02% (n = 420,000) | AID 602332; active = well fitted activation curve with a large enough effect; inconclusive = small, poorly fitted or top-dose-only effect; inactive = no such curve, though single readings can be large or run the other way; also: series mostly up to about 76 µM; nearly all actives have a fitted effect of over 35% in size
#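 Stably transfected U87-MG human glioma cells carrying a GRP78-based luminescent sensor were seeded at 1000 cells/well, pin-dosed with compounds and incubated 16 h. Luciferase reagent was then added, and end-point luminescence was read after 10 min at room temperature.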
# D1 potentiator: human D1 dopamine receptor positive modulation; HEK293 TREx D1 cells, calcium flux, dopamine EC20 potentiation; actives 0.036% (n = 360,000); AID 504651; potentiation, % at 10 µM; P21728; in the data active = potentiation above about 30%
# Hits are given with their value; n = inactive; u = inconclusive; x = no result shown; ! = a repeat was not active. Compounds with a hit are over-represented: about 4% of the library has one in this group of screens. Rule as the data show it, unless noted: active = activation above about 30%; inactive = the rest.
SMILES,TRHR enhancer,TRHR ag,D1 agonist,D1 antag,Glioma ERSR ind,D1 potentiator
COc1ccc(CNC(=O)c2cc3sccc3n2C)cc1,n,n,n,-51.5,x,n
Cc1ccc(C(=O)/C=C/c2cc(Br)cc(Br)c2O)o1,n,n,43,n,n,n
O=C(Nc1ccccc1)Nc1ccc(Cl)c([N+](=O)[O-])c1,n,n,32,-46,n,n
COc1ccccc1N1CC(C(=O)OCC(=O)Nc2c(C)cccc2C)CC1=O (stereo not given),n,n,n,n,n,n
Cc1n[nH]c(=S)c2nn(-c3ccccc3)c(C)c12,n,n,n,-32.7,x,n
N#Cc1ccc(-c2ccc(OCC(=O)NCCc3ccccc3)cc2)cc1,n,n,35.8,-47.7,n,n
COC(=O)NC(=S)Nc1ccc(Oc2ccc(Cl)cc2Cl)c(Cl)c1,n,n,n,n,n,n
O=C(NCC1CCCO1)c1cccc(Oc2ccc([N+](=O)[O-])cc2)c1 (stereo not given),n,n,n,-35,n,n
COc1cc(C2CC(=O)NC(SCC(=O)Nc3ccccc3C)=C2C#N)ccc1O (stereo not given),n,n,n,n,n,n
CC1CCCC(C)N1C(=S)SCC(=O)O (stereo not given),n,n,n,n,n,n
O=C(Nc1ccc(Cl)cc1F)c1cc(S(=O)(=O)NCc2ccc3c(c2)OCO3)ccc1F,n,n,n,n,n,n
CCc1ccc2nc3sc(C(=O)O)cc3cc2c1,n,n,254.6,n,n,n
C=C1CCN(C(CC(C)C)C(=O)NCCCc2ccccc2)S(=O)(=O)c2ccccc21 (stereo not given),x,x,x,x,n,x
CC(C)Cc1ccc(C(C)C(N)=Nc2ccc(O)cc2)cc1 (stereo not given),x,x,x,x,n,x
COc1ccc(-c2nc(SCC(=O)Nc3ccc4c(c3)OCO4)c(-c3ccc(F)cc3)[nH]2)cc1OC,n,n,n,-36,n,n
CCCOc1ccc(C(=O)N2CCCc3ccccc32)cc1,n,n,n,-45,n,n
Cc1ccc(/C=C/C(=O)Nc2ccc([N+](=O)[O-])cc2)o1,n,n,n,-46,n,n
COc1ccc(C)cc1NC(=O)C1CCN(S(=O)(=O)Cc2ccccc2)CC1,n,n,n,-47,n,n
CCc1cc[n+](CC(=O)c2ccc(F)cc2)cc1C(=O)O,x,x,x,x,n,x
CC1CCN(S(=O)(=O)c2ccc3c(c2)N(C)C(=O)CC(=O)N3C)CC1,n,n,n,-37!,n,n
CCCCCc1cc(O)c2c(C)cc(=O)oc2c1,n,n,108,n,n,n
CCOc1ccc(NC(=O)CN2C(=O)NC(C)(c3ccc(OC(F)F)cc3)C2=O)cc1 (stereo not given),n,n,38,-43,u,n
CCc1nc2ccc(C(=O)NCCCn3ccnc3)cn2c1N(C)C(=O)c1cccc(OC)c1,x,x,x,x,n,x
CCc1nnc(NC(=O)CCC(=O)N2CCN(C3c4ccccc4-c4ccccc43)CC2)s1,n,n,n,n,n,n
CCCNC(=O)C1CC(=O)N(c2ccc(OCc3ccc(F)cc3)cc2)C1 (stereo not given),n,n,n,-36,n,n
C=CCn1c(SCC(=O)N(C)C2CCS(=O)(=O)C2)nnc1-c1ccccc1 (stereo not given),n,n,n,n,n,n
CCOc1cc([C@@H]2C[C@H]3CN(c4ccccc4)C(=O)[C@]34CCCN24)ccc1OC,n,n,n,n,n,n
CCCCN(C)C(=O)C1CCC(CNS(=O)(=O)c2ccc3c(c2)CC(C)N3C(=O)C2CC2)CC1 (stereo not given),n,n,n,-43,n,n
CCOC(=O)C1(C)C=C(Nc2ccc(C)cc2)C(=O)N1c1ccc(C)cc1 (stereo not given),n,n,n,n,n,n
COC(=O)Cc1ccc(NC(=S)N2CCN(c3cccc(O)c3)CC2)cc1,n,n,n,-38,n,n
